proKLK7 act = proKLK7 zymogen activators, primary screen, biochemical, fluorescence intensity. purified proKLK7, EDANS-DABCYL substrate fluorescence; 100% is mature enzyme control, 0% vehicle. hit rate 0.9% among 370,000. activation, % at 7 µM. AID 652039, 2013;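 active means activation above the mean of all tested compounds plus 3 SD, computed per campaign excluding outliers beyond control limits, cut at about 13% in these data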
Target sequence (P49862 whole entry, looked up): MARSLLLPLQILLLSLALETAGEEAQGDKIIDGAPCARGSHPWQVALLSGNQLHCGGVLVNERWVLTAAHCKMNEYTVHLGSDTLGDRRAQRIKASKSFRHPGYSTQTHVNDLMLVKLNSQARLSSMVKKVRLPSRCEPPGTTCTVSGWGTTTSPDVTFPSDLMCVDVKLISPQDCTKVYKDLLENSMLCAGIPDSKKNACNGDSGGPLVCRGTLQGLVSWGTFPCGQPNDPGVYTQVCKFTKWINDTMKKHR
HIF activator = HIF pathway transcriptional activators, primary screen, cell-based, U2OS HRE-luciferase, luminescence. activation, % at 7.5 µM (by protocol). AID 1910, 2009. hit rate 0.32% among 300,000. U2OS HRE-luciferase reporter; normalized: DMSO 0%, desferrioxamine 100%;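 active means mean activation of at least 10% of the iron chelator positive control signal, with at least half of replicates also reaching 10%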
NPR2 activator = human GC-B receptor activators, primary screen, HEK293 GC-B cells, cGMP TR-FRET, EC30 CNP | activation, % at 10 µM | 0% at EC30 CNP, 100% saturating CNP | AID 1920062, 2024 | Atrial natriuretic peptide receptor 2 (Homo sapiens), P20594 | hit rate 0.11% among 370,000;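 active means activation at 10 µM reaching about 35% in either raw or pattern-adjusted values, limit read from the data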
NPR1 activator = GC-A stimulated cGMP production enhancers – HEK293 GC-A cells, cGMP TR-FRET, EC30 ANP, primary screen; activation, % at 10 µM; Atrial natriuretic peptide receptor 1 (Homo sapiens), P16066; hit rate 0.14% among 370,000; 0% at EC30 ANP, 100% saturating ANP; in the data active means activation above about 40%
proKLK7 act conf = proKLK7 zymogen activators, confirmation, biochemical, fluorescence intensity, triplicate; hit rate 68% among 3,200; purified proKLK7, EDANS-DABCYL substrate fluorescence; scaled: vehicle 0, mature enzyme 100; AID 686949, 2013; shares compounds with proKLK7 act; activation, % at 7 µM;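 active means activation, as change over the incubation, above the mean of all tested compounds plus 3 SD, cut at about 13% in these data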
EDANS interfere = EDANS-DABCYL substrate optical interference, artefact control for kallikrein-7 zymogen activator project, biochemical, fluorescence intensity, high throughput | activation, % at 7 µM | no enzyme, 4 h; solvent 0%, active enzyme control 100% | shares compounds with proKLK7 act | AID 686952, 2013 | hit rate 80% among 3,200;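 active means activation above the all-compound mean plus 3 SD, ignoring values outside control-based bounds, cut at about 4.8% in these data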;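 further: value is the 4 h activation minus the activation read at time zero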
Each line names hits and unclear results; the compound was inactive in the other large screens (follow-up assays come after a bar, where shown). An excerpt weighted towards active compounds, which were near 1.3% of everything screened.

COc1cc(/C=C2\Oc3cc(O)ccc3C2=O)ccc1O	proKLK7 act 54.6 | proKLK7 act conf 35.8 | EDANS interfere 35.5
CC(=O)OC(C[N+]1(C)CCCCCC1)c1ccccc1 (stereo not given)	none
CCOC(=O)C1CCN(C(=O)C(C)(C)NC(=O)Nc2ccc(OC)c(Cl)c2)CC1	none (no result: proKLK7 act, HIF activator)
Cc1ccc(-c2cc(-c3nnc(SCc4cccc5ccccc45)n3N)[nH]n2)cc1	none (no result: HIF activator)
Cc1cc(=O)oc2c3c(cc(OCC(=O)NC4CC4)c12)OC(C)(C)CC3	proKLK7 act 15 | proKLK7 act conf 22 | EDANS interfere 27
OC1c2c(F)cccc2N=C2CCCCN21 (stereo not given)	proKLK7 act 14 (no result: HIF activator) | proKLK7 act conf inactive | EDANS interfere 8.3
C/C=C/c1ccc([C@@H]2[C@H](CO)N(S(C)(=O)=O)[C@H]2CN(C)C(=O)CC)cc1	none (no result: HIF activator)
Cc1ccc(C)c(NC(=O)[C@@H]2CCCN2S(=O)(=O)c2cccc3cccnc23)c1	none (no result: proKLK7 act, HIF activator)
COc1cc(/C=C/C(=O)Nc2nc3ccc(S(=O)(=O)NC(C)C)cc3s2)cc(OC)c1OC	proKLK7 act 15.0 | proKLK7 act conf 59.0 | EDANS interfere 62.6
Nc1ccc(-c2nc3ccc(N)cc3s2)cc1	proKLK7 act 61 | proKLK7 act conf 67 | EDANS interfere 70
O=C(O)c1cc2cccc(S(=O)(=O)N3CCCCC3)c2cc1O	proKLK7 act 21 | proKLK7 act conf 85 | EDANS interfere 88
CC(=O)c1ccc(-c2cccc3nccn23)cc1	none (no result: HIF activator)
COc1cc2cc(C(N)=O)c(N)nc2cc1OC	proKLK7 act 73.3 | proKLK7 act conf 64.8 | EDANS interfere 69.1
C[C@@H](O)CC#Cc1ccc2oc(=O)c(-n3cc(-c4ccsc4)nn3)cc2c1	none (no result: HIF activator)
N#Cc1ccc(-c2cccc3nccn23)cc1	proKLK7 act 78 (no result: HIF activator) | proKLK7 act conf 73 | EDANS interfere 68
Cc1ccc2occ(/C=N/NC(=O)c3ccc(O)cc3)c(=O)c2c1	proKLK7 act 23 | proKLK7 act conf 53 | EDANS interfere 51
C[C@@H]1CCN(C2CC2)S(=O)(=O)c2c(cccc2N2CCC[C@H]2C)O1	none (no result: HIF activator)
COc1ccc(/C=C/C(=O)NC2=NCCS2)c(OC)c1	none (no result: proKLK7 act, HIF activator)
O=C1Nc2ccc(S(=O)(=O)NCCCO)c3cccc1c23	proKLK7 act 63.6 | proKLK7 act conf 82.9 | EDANS interfere 86.4
CC1(Cc2ccccc2C#N)C(=O)Nc2cc(-c3ccccc3Cl)ccc21 (stereo not given)	none (no result: HIF activator)
CC[C@@H]1C(c2ccccc2)=NN(c2ccccc2)[C@H]1C(=O)N1CCOC1=O	proKLK7 act 186.8 (no result: HIF activator) | proKLK7 act conf 161.1 | EDANS interfere 131.2
CCCCNC(=O)C[C@@H]1C[C@]2(C(=O)OCC)CCC3=C2N(CCC3)C1=O	none (no result: HIF activator)
CC1(C)CC(=O)c2cc(OCC(=O)N3CCOCC3)ccc2O1	proKLK7 act 44 | proKLK7 act conf 71 | EDANS interfere 81
O=C(c1ccc(Cl)cc1)N1CCN(c2ccccn2)CC1	none (no result: proKLK7 act, HIF activator)
CCN1CCN(c2ccc(N3CCN(C(=O)c4ccc(Br)o4)CC3)nn2)CC1	proKLK7 act 19 | proKLK7 act conf inactive | EDANS interfere 4.4
CCN(CC)Cc1c(O)ccc2cc(-c3nc4ccccc4n3C)c(=O)oc12	proKLK7 act 52.2 | proKLK7 act conf 73.1 | EDANS interfere 75.6
CC1CCCC(C)N1CCCNC(=O)c1cc2c(s1)-c1ccccc1OC2 (stereo not given)	proKLK7 act 69 | proKLK7 act conf 62 | EDANS interfere 63
Nc1ccc2nn(-c3ccccc3)nc2c1	proKLK7 act 30 (no result: HIF activator) | proKLK7 act conf 66 | EDANS interfere 68
C=CCn1c(COc2ccc(Cl)cc2)nnc1SCC(=O)c1ccc(-c2ccccc2)cc1	none (no result: HIF activator)
COc1ccc(C(=O)n2cc(C(=O)c3cc(C)ccc3O)cn2)cc1OC	proKLK7 act 21 | proKLK7 act conf 55 | EDANS interfere 49
COc1ccc(C(=O)CSc2nnc(-c3ccccc3)n2-c2ccc(Cl)cc2)cc1	none (no result: HIF activator)
O=C(O)c1ccc(C#Cc2cccc(F)c2)cn1	none (no result: HIF activator)
Nc1cc2nn(-c3ccccc3)nc2cc1Cl	proKLK7 act 21 | proKLK7 act conf inactive | EDANS interfere inactive
c1cc(-c2ccc(CN3CCOCC3)cc2)n2ccnc2c1	proKLK7 act 24 (no result: HIF activator) | proKLK7 act conf 21 | EDANS interfere 22
Cc1cc(NCCCO)n2c(nc3ccccc32)c1C#N	proKLK7 act 15 | proKLK7 act conf 51 | EDANS interfere 70
O=[N+]([O-])c1cccc(NCCCN2CCC(C(O)(c3ccccc3)c3ccccc3)CC2)c1	none (no result: HIF activator)
CCN1CCN(CCCNC(=O)c2cc3c(s2)-c2ccccc2OC3)CC1	proKLK7 act 37 | proKLK7 act conf 73 | EDANS interfere 70
COc1ccc(-c2coc3c(CN4CCOCC4)c(O)ccc3c2=O)cc1	proKLK7 act 52 | proKLK7 act conf 50 | EDANS interfere 56
COc1ccc(O)c(C(=O)c2cnn(C(=O)c3cc(C)oc3C)c2)c1	proKLK7 act 40 | proKLK7 act conf 174 | EDANS interfere 144
Cc1ccc(-c2nc3ccccc3nc2Cl)cc1	none
COc1ccc(-c2nc3ccc(N4CCN(C)CC4)cc3c(=O)[nH]2)cc1	proKLK7 act 14.2 | proKLK7 act conf inactive | EDANS interfere 5.5
CN(C)C(=O)/C(=C/c1cn(-c2ccccc2)nc1-c1cccc([N+](=O)[O-])c1)NC(=O)c1ccccc1	none
CC(Nc1ccc2c(c1)OCCO2)C(=O)Nc1ccc2c(c1)OCO2 (stereo not given)	proKLK7 act 49 (no result: HIF activator) | proKLK7 act conf 39 | EDANS interfere 52
COC(=O)C1CN(C2CCCC2)CCS(=O)(=O)N1Cc1cn(Cc2ccc(OC)cc2)nn1 (stereo not given)	none (no result: HIF activator)
O=C(CN[C@@H](Cc1c[nH]c2ccccc12)C(=O)NCCc1c[nH]c2ccccc12)NC1CCCCC1	none (no result: proKLK7 act, HIF activator)
COC(=O)C1CN(Cc2cn(Cc3ccccc3)nn2)CCS(=O)(=O)N1Cc1ccccc1 (stereo not given)	none (no result: HIF activator)
Cc1ccc(OCC(=O)N2CCOCC2)cc1C	none
Cc1cc(=O)oc2cc(NS(=O)(=O)c3ccccc3)ccc12	proKLK7 act 66.6 | proKLK7 act conf 76.3 | EDANS interfere 76.3
CCOc1cc2c(cc1/C=C/C(=O)O)OC(C)C2 (stereo not given)	proKLK7 act 61.8 | proKLK7 act conf 72.4 | EDANS interfere 69.2
CCCNc1cc(C)c(C#N)c2nc3ccccc3n12	none (no result: HIF activator)
CCOC(=O)C1=C(C)NC(C)=C(C(=O)OCC)C1C(=O)OCC(N)=O	none
Cc1ccc(CNC(=O)O[C@H]2CC[C@@]34CCCN3C(=O)CCC[C@H]4C2)o1	none (no result: proKLK7 act, HIF activator)

Assay outcomes from PubChem BioAssay.
